From PubChem BioAssay
GC-B act – GC-B (human) receptor activation; activation, % at 10 µM; HEK293-GC-B cells, CNP EC30, cGMP TR-FRET; 0% at EC30 CNP, 100% saturating CNP; AID 1920062; hit rate 0.11% among 370,000;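 active means activation at 10 µM reaching about 35% in either raw or pattern-adjusted values, limit read from the data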
HDAC3 inh – inhibitors of human histone deacetylase 3; AID 2718; inhibition, % at 8.3 µM; hit rate 0.15% among 320,000; recombinant HDAC3, fluorogenic peptide/trypsin coupled, fluorescence; O15379; in the data active means inhibition above about 26%, passing the limit was not always enough
ALR inh – human ALR oxidase inhibition via reduced H2O2 | P55789 | purified ALR, DTT oxidation, H2O2 HRP-luminol luminescence | inhibition, % (test concentration not listed) | hit rate 3.8% among 290,000 | AID 485317;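 active means mean replicate inhibition above about 79%, with every replicate also reaching it, limit read from the data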
GC-A act – GC-A (human) enzyme activation | activation, % at 10 µM | HEK293 GC-A cells, cGMP TR-FRET, EC30 ANP; 0% at EC30 ANP, 100% saturating ANP | P16066 | hit rate 0.14% among 370,000; in the data active means activation above about 40%
Target sequence (P16066 whole entry, looked up): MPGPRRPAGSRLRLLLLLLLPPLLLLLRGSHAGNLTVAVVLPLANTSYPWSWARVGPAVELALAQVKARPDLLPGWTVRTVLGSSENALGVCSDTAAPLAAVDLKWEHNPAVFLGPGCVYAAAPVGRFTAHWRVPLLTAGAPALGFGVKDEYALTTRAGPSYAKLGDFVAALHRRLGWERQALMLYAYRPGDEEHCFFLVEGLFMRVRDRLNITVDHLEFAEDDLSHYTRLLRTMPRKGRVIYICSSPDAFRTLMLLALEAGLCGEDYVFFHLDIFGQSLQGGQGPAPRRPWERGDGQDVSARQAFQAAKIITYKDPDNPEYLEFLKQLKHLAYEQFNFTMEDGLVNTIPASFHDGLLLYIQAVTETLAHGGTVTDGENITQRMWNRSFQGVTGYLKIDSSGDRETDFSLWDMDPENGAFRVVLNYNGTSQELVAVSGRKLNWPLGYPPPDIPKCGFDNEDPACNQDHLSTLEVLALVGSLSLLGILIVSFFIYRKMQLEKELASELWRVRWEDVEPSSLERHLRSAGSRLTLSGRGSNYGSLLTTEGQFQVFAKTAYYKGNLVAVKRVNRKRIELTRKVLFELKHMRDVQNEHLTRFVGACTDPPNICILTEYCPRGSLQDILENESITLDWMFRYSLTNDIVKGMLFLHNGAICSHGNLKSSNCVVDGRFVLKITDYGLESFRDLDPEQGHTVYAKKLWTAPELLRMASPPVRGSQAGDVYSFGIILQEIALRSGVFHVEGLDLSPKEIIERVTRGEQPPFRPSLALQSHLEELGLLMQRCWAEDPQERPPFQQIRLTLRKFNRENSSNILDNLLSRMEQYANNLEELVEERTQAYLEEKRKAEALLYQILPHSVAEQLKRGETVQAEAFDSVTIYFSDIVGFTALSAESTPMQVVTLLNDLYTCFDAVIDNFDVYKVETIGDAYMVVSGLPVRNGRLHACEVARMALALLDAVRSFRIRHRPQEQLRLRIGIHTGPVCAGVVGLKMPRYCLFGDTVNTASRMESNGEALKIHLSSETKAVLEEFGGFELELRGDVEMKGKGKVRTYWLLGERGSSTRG
* = called active by the depositor; . = no result shown; ! = not active in a repeat. The entries come from a sample that favours hits as a whole.

SMILES	GC-B act	HDAC3 inh	ALR inh	GC-A act
O=C(Nc1ccc(Nc2ccccc2)cc1)c1ccco1	-9	11	92*	1
COc1ccc(OCC(=O)Nc2ccccc2C(=O)Nc2ccc(C(=O)O)cc2)cc1	-1	-3	.	-1
Cn1ccnc1SC(=O)N1c2ccccc2Sc2ccccc21	1	2	99*	-7
Cc1ccnc(NC(=O)CCC(=O)N(CC(=O)NCCc2ccccc2)c2ccccc2F)c1	1	0	-7	-5
COc1cc(C2Nc3ccccc3C(=O)N2c2ccccc2OC)ccc1O (centres undefined)	1	-9	29	-3
COc1ccc2c(C)cc(SCC(=O)c3ccc4c(c3)OCO4)nc2c1	-6	-1	99*	2
COc1ccccc1N1CCN(C/C=C/c2ccc(N(C)C)cc2)CC1	.	1	99*	.
CNc1c2cccc(C)c2nc2c(C(=O)NCCN(C)C)cccc12	-4	.	.	-8
CCOC(=O)c1c(C)[nH]c2ccc(O)cc12	-2	6	34	0
COc1ccc(-c2nc(CS(=O)(=O)CC(=O)NCc3ccccc3Br)c(C)o2)cc1	-10	.	98*	-12
COc1ccc(Cn2nnnc2C(c2cccnc2)N2CCN(c3ccc(O)cc3)CC2)cc1 (centres undefined)	-3	-8	98*	-8
CCCC(C)NC(=O)Cc1ccc(Br)cc1 (centres undefined)	0	-2	95*	0
CCS(=O)(=O)c1ncc(Cl)c(C(=O)Nc2ccc(S(=O)(=O)N(C)c3ccccc3)cc2)n1	41*	1	4	62*
COc1ccc(-n2cnc3cc(NCc4cccs4)ccc32)cc1	-9	0	95*	-9
O=C1NCC2=C1C(c1ccc(Br)cc1)Nc1ccccc1N2 (centres undefined)	-6	9	72	1
Cc1cc(C)nc(NS(=O)(=O)c2ccc(NC(=O)CSc3nc(-c4ccccc4)c(C#N)c(=O)[nH]3)cc2)n1	3	1	99*	17
CSc1ccc(C(=O)/C=C/c2ccc(N)cc2)cc1	-5	-5	97*	-2
C[C@H](CO)N1C[C@H](C)[C@@H](CN(C)C(=O)Nc2ccc3c(c2)OCO3)Oc2c(NC(=O)Nc3ccc(C(F)(F)F)cc3)cccc2C1=O	-5	8	-11	-4
O=C(O)CCCN1C(=O)/C(=C\C(Cl)=C\c2ccccc2)SC1=S	-6	-4	98*	8
Cc1cccc(N2CCN(C(=O)c3ccc(NS(=O)(=O)c4ccc5[nH]c(=O)[nH]c5c4)cc3)CC2)c1C	1	10	-1	2
COC(=O)Sc1nnc(-c2ccc(Br)cc2)o1	.	-17	98*	.
CCCCc1cc(=O)oc2c(CN3CCN(C)CC3)c(O)ccc12	4	-185	1	3
O=C(NCCN1CCCC1)c1ccc(Br)cc1	-3	-10	-17	0
CCOC(=O)C1=C(C(=O)OCC)C2N(Cc3ccc(C#N)cc3)c3ccccc3[C@@]23C[C@@H](C(=O)OC)N(S(=O)(=O)c2cccs2)C3=N1 (some centres undefined)	5	.	.	0
CC1CCC/C(=C\c2ccc(O)cc2)C1=O (centres undefined)	-3	6	92*	0
SMILES	GC-B act	HDAC3 inh	ALR inh	GC-A act
Cc1c(OCC(=O)NC(Cc2ccc(Cl)cc2)C(=O)O)ccc2c1oc(=O)c1ccccc12 (centres undefined)	-3	-20	88*	0
c1ccc(CCNc2ccc3c(c2)Cc2ccccc2-3)nc1	-13	.	.	-1
O=C(CSc1nc2nn(-c3ccccc3)c(=O)c-2c2n1CCCCC2)c1ccc(O)c(O)c1	.	-3	92*	.
Cc1ccc(C2C3=C(CC(C)(C)CC3=O)Nc3onc(C)c32)cc1 (centres undefined)	-1	-12	.	-5
CC(C)C(=O)Nc1nnc(SCC(=O)NC2CCCC2)s1	5	-6	-13	-2
COc1cccc(N2CCN(CC(=O)NCc3ccccc3)CC2)c1	0	-5	98*	2
COc1ccc(C(=O)CC(=O)C(=O)Nc2cccc(F)c2)cc1	-4	0	80*	0
COc1ccc(Br)cc1CSC(=N)N	-9	1	99*	-9
Cc1cc(Nc2ccccc2)nc(N2CCN(C(=O)c3ccc4c(c3)OCO4)CC2)n1	-4	-4	6	-1
Cc1cccc(OCc2n[nH]c(=S)n2-c2ccccc2)c1	-1	7	77*	-1
CCc1nc2c(OCC(=O)C(C)(C)C)cccn2c1N(C)C(=O)COc1ccccc1	0	.	.	-3
Oc1cccc(-c2nc3ccccc3s2)c1	-2	2	4	1
CC(=O)N1CCN=C1SCc1ccc(C)cc1	-3	10	95*	5
COc1ccc(NC(=O)CSc2cc(C(=O)c3nccn3C)c3ccccc3n2)cc1	-1	5	-16	-2
COc1ccc(/C=N/NC(=O)c2cc(C)oc2C)cc1OC	0	6	-10	4
Cc1ccc2[nH]c3c(N4CCN(Cc5ccccc5)CC4)ncnc3c2c1	-9	-9	12	-13
COC(=O)[C@]12C[C@H](CC(=O)N3CCSCC3)C(=O)N(CCC3=CCCCC3)C1=C[C@H](C1CCCC1)O[C@@H]2C	-1	.	.	-7
Oc1ccc(C23CCCC2C2(CCCC2)c2ccc(O)cc2O3)c(O)c1 (centres undefined)	-3	11	90*	0
COc1cc(-c2nc3cnccn3c2Nc2ccc(C(C)C)cc2)ccc1O	1	6	25	55*
CC(=O)N1CCN=C1SCc1ccc(F)cc1	-1	-8	99*	-1
COc1cc(-c2[nH]ncc2CN(C)Cc2cc(C)[nH]n2)cc(OC)c1OC	-2	5	6	-2
COc1ccc(CC(=O)Nc2nc3ccc(F)cc3s2)cc1S(=O)(=O)N1CCOCC1	2	-4	99*	10
COc1ccc(/C=N/NC(=O)c2nnn(-c3nonc3N)c2-c2cccs2)cc1OC	-5	-1	4	2
Cc1ccc(CN2CC(N3CCN(C)CC3)CS2(=O)=O)cc1 (centres undefined)	3	.	.	-1
Cc1cccn2c(=O)c3cc(C#N)c(=NC(=O)c4ccccc4)n(Cc4ccco4)c3nc12	-6	-82	89*	4
COc1ccc(OCC(O)CN2CCN(c3ccc(OC)cc3)CC2)cc1 (centres undefined)	-4	-4	99*	4
C=CCn1c(SCC(=O)Nc2nc3ccccc3s2)nc(O)c(CC)c1=O	-2	1	99*	-2
COC(=O)N/N=C/c1cc(C)n(-c2ccc(Br)cc2)c1C	-9	7	6	-3
CCOc1cc(CNc2ccccc2SC)ccc1O	.	-2	80*	.
COC(=O)c1cc(CN2CCN(c3ccccc3)CC2)ccc1O	3	-4	98*	-2
